Test results reported in PubChem BioAssay AID431 (Sanford-Burnham Center for Chemical Genomics, 2006).
Among all 63,000 compounds or so, about 1,100 (1.7%) were called active.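 Rule for the calls: active = compounds whose percent cytotoxicity in the single-dose primary screen, scaled between solvent and toxic-drug controls, exceeds 50; inactive = the rest.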 Shown is part of a subset that was picked to be rich in actives. Potency and affinity values are given separately.

assay: cytotoxicity in KRAS-transformed pancreatic duct cells, primary screen, cell-based, fluorescence, HTS (AID 431); conditions: HPDE-C7K KRASV12 cells, Alamar Blue viability, 48 h; at 10 µM; hits give high values;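 note: 0% = DMSO solvent wells and 100% = doxorubicin-treated wells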

Row | SMILES | cytotoxicity
1 | N=c1c2c(-c3ccccc3)c(-c3ccccc3)n(Cc3ccco3)c2ncn1CCN1CCOCC1 | 32.6% (inactive)
2 | O=C(NC1CCCCC1)c1ccc(Cn2cc(Br)cn2)o1 | -12.9% (inactive)
3 | CCC(C)C(NC(=O)c1ccccc1NC(=O)c1ccco1)C(=O)O (stereo unspecified) | 1.4% (inactive)
4 | CCC(C)[C@@H](C(=O)Nc1ccc(OC)c(OC)c1)N1Cc2ccccc2C1=O (stereo partly specified) | -0.4% (inactive)
5 | Nc1nnc(SCc2cccnc2)s1 | -0.3% (inactive)
6 | CCC(c1nnnn1Cc1ccco1)N(Cc1ccccc1OC)Cc1cc2cc(C)ccc2[nH]c1=O (stereo unspecified) | -7.4% (inactive)
7 | CC(C)N=c1cc2n(-c3ccc(Cl)cc3)c3ccccc3nc-2cc1Nc1ccc(Cl)cc1 | 68.8% (active)
8 | COc1ccc(-n2c(Cc3cccn3C)nnc2SCC(=O)Nc2ccc(Cl)cc2)cc1 | 48.9% (inactive)
9 | O=c1cc(CN2CCN(c3ccc(F)cc3)CC2)nc2sccn12 | -7.8% (inactive)
10 | C=CCn1cnc2c(c1=O)c1nc3ccccc3nc1n2-c1ccc(Cl)cc1 | 0.8% (inactive)
11 | O=S(=O)(c1cccc2cccnc12)n1cnc2ccccc21 | 6.3% (inactive)
12 | Cc1cc(NC(=O)c2cc(-c3ccncc3)nc3c(C)cccc23)no1 | 68.1% (active)
13 | CCCCn1c(-c2cc(Cl)ccc2OC)n[nH]c1=S | -11.5% (inactive)
14 | CCOC(=O)N1CCN(C(=O)CSc2nnc(-c3cccs3)o2)CC1 | 4.2% (inactive)
15 | COc1ccc(-c2cc(C(F)(F)F)nc(NC3CCCC3)n2)cc1OC | 8.8% (inactive)
16 | N#Cc1c(NCCO)nc(NCc2ccccc2)c2c1CCN(Cc1ccccc1)C2 | 40.8% (inactive)
17 | CCOc1ccc(C(=O)COC(=O)CC)cc1 | -1.3% (inactive)
18 | CCOC(=O)c1ccc(NC(=O)CCC(=O)OC)cc1 | 0% (inactive)
19 | CCn1c2ccccc2c2cc(C3C(C#N)=C(N)OC4=C3C(=O)CC(C)(C)C4)ccc21 (stereo unspecified) | -10.7% (inactive)
20 | CC1CCCCN1S(=O)(=O)c1ccc(S(=O)(=O)N2CCN(c3ccc(F)cc3)CC2)cc1 (stereo unspecified) | -7.9% (inactive)
21 | Cc1ccc(C(=O)c2coc3ccc(O)c(CN4CCN(C)CC4)c23)cc1 | -9% (inactive)

Row | SMILES | cytotoxicity
22 | N#Cc1ccc(NC(=O)Nc2ccc(Cl)cc2)cc1 | 67.5% (active)
23 | Cc1ccc(/C(O)=C2\C(=O)C(=O)N(c3cc(C)on3)C2c2cccc(Br)c2)cc1 (stereo unspecified) | 48.2% (inactive)
24 | C=CCOC(=O)C(C#N)c1nc2ccccc2nc1N1CCN(c2ccccc2OCC)CC1 (stereo unspecified) | 4.2% (inactive)
25 | CCCCN(CCCC)S(=O)(=O)c1ccc(C(=O)Nc2nnc(COC)o2)cc1 | 66.7% (active)
26 | O=C(Cn1c(=O)oc2ccccc21)N1CCCCC1 | -21% (inactive)
27 | Fc1cccc(Cl)c1CSc1nnnn1-c1ccc2c(c1)OCO2 | 51.7% (active)
28 | CCOC(=O)C1=C(N)n2c(s/c(=C\c3cccnc3)c2=O)=C(C(=O)OC)C1c1cccnc1 (stereo unspecified) | -15.5% (inactive)
29 | OCCN1CCN(c2nc(-c3ccccc3)c3cc(Cl)ccc3n2)CC1 | 130% (active)
30 | CCOC(=O)CSC1=C(C#N)C(=O)NC(c2ccc(OC)c(OC)c2)S1 (stereo unspecified) | 70.5% (active)
31 | CCN(CC)CCOc1ncnc2c1oc1ccccc12 | -9.3% (inactive)
32 | CC(C)CCn1c(SCC(N)=O)nc2c1c(=O)n(C)c(=O)n2C | -10.1% (inactive)
33 | O=C(c1ccc(S(=O)(=O)N2CCCC2)cc1)N1CCN(Cc2ccc3c(c2)OCO3)CC1 | 4.3% (inactive)
34 | c1ccc(N2CCN(c3nnc(Cc4cccnc4)c4ccccc34)CC2)nc1 | 8.4% (inactive)
35 | CCOc1ccc(C(=O)N2CCc3cc(OC)c(OC)cc3C2)cc1OCC | 45.5% (inactive)
36 | CCOc1ccc(N2CC(C(=O)Nc3ccc(F)cc3F)CC2=O)cc1 (stereo unspecified) | -19.6% (inactive)
37 | CN(C)S(=O)(=O)c1cccc(COC(=O)C2=COCCO2)c1 | -1.6% (inactive)
38 | COC(=O)Nc1nc2ccc(C(=O)c3ccccc3)cc2[nH]1 | 67.2% (active)
39 | COc1ccccc1-c1cc(C(F)(F)F)nc(S(=O)(=O)CCCC(=O)N2CCCCC2C)n1 (stereo unspecified) | 50.1% (active)
40 | CCOC(=O)c1[nH]c(C)c(C(=O)c2cc(F)ccc2F)c1C | 70.6% (active)
41 | N#Cc1cc(C(=O)c2cc(Br)ccc2O)cn(C2CC2)c1=O | 10.6% (inactive)
42 | COc1cc(-c2nc3cnccc3n2C)cc(OC)c1OC | -11.3% (inactive)

Row | SMILES | cytotoxicity
43 | CCN(CC)c1ccc2cc(-c3nc4ccccc4[nH]3)c(=O)oc2c1 | 42.2% (inactive)
44 | CCn1ncc(C2=NOC(C(=O)NCc3ccccc3)C2)c1C (stereo unspecified) | 48.7% (inactive)
45 | CC(=O)c1ccc(NC(=O)c2noc3c2CCCCC3)cc1 | 16.4% (inactive)
46 | O=C(Nc1ccc2c(c1)OCO2)c1cc2n(n1)C(C(F)(F)F)CC(c1ccccc1)N2 (stereo unspecified) | 72.7% (active)
47 | CC(=O)Nc1ccc(S(=O)(=O)N2CCN(c3cc(C)nc4ccccc34)CC2)cc1 | -3.8% (inactive)
48 | Cc1nc(N)sc1-c1csc(Nc2ccccc2)n1 | 49% (inactive)
49 | COc1cc(C2Nc3cccc4cccc(c34)N2)cc(OC)c1OC(C)=O | 83.6% (active)
50 | CCOC(=O)CSc1nc(N)c(C#N)c(-c2ccc(OC)cc2)c1C#N | -14.8% (inactive)
51 | Cc1cccc(-c2nnc(NC(=O)c3ccc(Cl)cc3)o2)c1 | 87.9% (active)
52 | COc1ccccc1-c1nc(C#N)c(N2CCc3ccccc3C2)o1 | 20.5% (inactive)
53 | Fc1ccc2[nH]c3c(N4CCN(C5CCCCC5)CC4)ncnc3c2c1 | 23.3% (inactive)
54 | C=CCN(CC=C)S(=O)(=O)c1ccc2nsnc2c1 | -22.3% (inactive)
55 | Cc1ccc(NC(=O)NC2CCCCC2)cc1Cl | -4% (inactive)
56 | O=C(COc1cccc2cccnc12)Nc1nccs1 | 8.2% (inactive)
57 | CC(C)(C)c1ccc(OCC(=O)NCc2ccco2)c(Br)c1 | 84.5% (active)
58 | Cc1ccc2c(C)nc(Nc3nc(CSc4nnnn4-c4ccccc4)cc(=O)[nH]3)nc2c1 | 54.8% (active)
59 | CCOC(=O)c1sc2nc(NC(=O)C(C)(C)C)sc2c1C | 2.1% (inactive)
60 | Cc1ccccc1Cn1cc(NC(=O)c2cc3nc(-c4ccco4)cc(C(F)(F)F)n3n2)cn1 | 30.9% (inactive)
61 | CCOC(=O)c1cnn(-c2ccccc2)c1NC(=O)c1cccs1 | 0.1% (inactive)
